Source: PubChem BioAssay (NCATS)
Records with an inconclusive call do not appear. Calls of active or inactive are those of the source. The call rests on the fitted dose curve; in most records, active means well fitted inhibition curve with a large enough effect; inconclusive means small, poorly fitted or top-dose-only effect; inactive means no such curve, though single readings can be large or run the other way.

Biological target: Cytochrome P450 2D6 (Homo sapiens) (UniProt P10635)
Experiment: qHTS Assay for Inhibitors and Substrates of Cytochrome P450 2D6 (AID 891)
Conditions: recombinant CYP2D6, luciferin-ME EGE luminescence; series mostly up to 57.1 µM
Method in brief: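 Luminescent read-out of luciferin formed by 5 nM human CYP2D6 demethylating 30 uM Luciferin-ME EGE (Km level) over 60 min at room temperature after NADPH regeneration addition. Data normalized to full inhibition by 1.43 uM quinidine.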
Further: nearly all actives have a fitted effect of over 60% in size.
Potency means the concentration at half of the fitted maximal effect.

Cytochrome P450 2D6 (Homo sapiens), sequence (P10635 whole entry, looked up): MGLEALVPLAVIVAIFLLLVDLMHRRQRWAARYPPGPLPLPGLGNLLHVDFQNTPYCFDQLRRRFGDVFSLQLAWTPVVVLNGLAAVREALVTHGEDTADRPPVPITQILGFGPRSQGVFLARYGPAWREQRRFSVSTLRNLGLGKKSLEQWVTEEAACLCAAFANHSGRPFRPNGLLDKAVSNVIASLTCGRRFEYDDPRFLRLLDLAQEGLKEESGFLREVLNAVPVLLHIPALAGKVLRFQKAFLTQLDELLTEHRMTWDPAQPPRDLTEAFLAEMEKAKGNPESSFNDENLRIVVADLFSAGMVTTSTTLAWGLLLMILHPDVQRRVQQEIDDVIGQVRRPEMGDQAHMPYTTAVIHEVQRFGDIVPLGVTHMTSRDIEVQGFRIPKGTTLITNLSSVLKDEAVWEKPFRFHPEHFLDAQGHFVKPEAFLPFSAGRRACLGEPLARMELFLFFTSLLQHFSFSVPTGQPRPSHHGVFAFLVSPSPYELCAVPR

Potency, active:
N#Cc1cccc(-c2nccc(NCc3ccccc3)n2)c1 7.94 µM
COc1ccc(CNc2ccnc(-c3ccccc3OC)n2)c(OC)c1 3.98 µM
CN(C)Cc1ccccc1-c1nc(NC2CC2)c2ccccc2n1 3.98 µM
CCNc1ncc2nc(-c3ccccc3)c(=O)n(CCOC)c2n1 3.16 µM

Biological target: Cytochrome P450 2C19 (Homo sapiens) (UniProt P33261)
Sequence (P33261 whole entry, looked up): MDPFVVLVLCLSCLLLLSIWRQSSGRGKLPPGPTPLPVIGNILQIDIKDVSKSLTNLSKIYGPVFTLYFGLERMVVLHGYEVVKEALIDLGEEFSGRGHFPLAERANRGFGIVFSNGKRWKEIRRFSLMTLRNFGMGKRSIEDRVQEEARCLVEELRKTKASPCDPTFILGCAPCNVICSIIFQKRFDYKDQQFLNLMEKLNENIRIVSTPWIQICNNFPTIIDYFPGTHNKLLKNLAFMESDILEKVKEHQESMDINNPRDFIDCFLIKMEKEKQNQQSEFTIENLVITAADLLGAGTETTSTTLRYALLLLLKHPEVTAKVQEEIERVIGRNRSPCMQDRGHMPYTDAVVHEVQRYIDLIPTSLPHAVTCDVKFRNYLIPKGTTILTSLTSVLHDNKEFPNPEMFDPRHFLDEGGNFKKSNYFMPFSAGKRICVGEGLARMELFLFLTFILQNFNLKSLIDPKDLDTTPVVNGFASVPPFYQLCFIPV
Experiment: qHTS Assay for Inhibitors and Substrates of Cytochrome P450 2C19 (AID 899)
Conditions: recombinant CYP2C19, luciferin-H EGE luminescence; series mostly up to 57.1 µM
Method in brief: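 5 nM human CYP2C19 with 10uM Luciferin-H EGE (at KM) in 50mM KPO4, compound preincubated 10 min at 37C, then NADPH regeneration for 60 min at 37C. Luciferin read by luminescence after detection reagent; normalized to 57uM ketoconazole as full inhibition.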

Potency, active:
COc1ccc(CNc2ccnc(-c3c(C)noc3C)n2)c(OC)c1 1.58 µM
COc1ccccc1CNc1cc(-c2ccccc2C(F)(F)F)ncn1 1 µM
c1ccc(CNc2ncncc2-c2ccc3c(c2)OCO3)cc1 0.501 µM
Cc1noc(C)c1-c1nc(Nc2ccc(F)cc2)c2ccccc2n1 3.16 µM
COc1cccc(Cn2c(=O)c(-c3cccs3)nc3cncnc32)c1 5.01 µM
CN(Cc1ccco1)c1ncnc2ccc(-c3ccccc3C#N)cc12 1.26 µM
COc1cccc(-c2cc(NCc3ccccc3)ncn2)c1 7.94 µM
N#Cc1cccc(-c2nccc(NCc3cccs3)n2)c1 3.98 µM
Cc1ccccc1-c1cncnc1NCc1cccnc1 0.398 µM
CN(C)c1ccc(-c2cncnc2N(C)Cc2ccco2)cc1 0.251 µM
